Assay results as given in PubChem BioAssay (EPA / NIEHS).
Inconclusive results are not listed. The source made the active and inactive calls. Rule for the calls: active = hit-call score of the fitted dose curve at least 0.9, where 1 is the maximum; inconclusive = response in the unintended direction; inactive = score below 0.9.

Assays:
[1] = Tanguay_ZF_120hpf_SNOU_legacy: (Legacy) Oregon State University Tanguay Lab 120 Hour Post-fertilization zebrafish Assay for Snout Malformation (AID 2283637)
In short: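 Dechorionated zebrafish, individually housed from 6 hpf in covered, sealed wells at 28C with 0.64% DMSO vehicle, were examined at 120 hpf for snout malformation. Responses were binary and analysed positive-direction relative to DMSO.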

[2] = Tanguay_ZF_120hpf_JAW_legacy: (Legacy) Oregon State University Tanguay Lab 120 Hour Post-fertilization zebrafish Assay for Jaw Malformation (AID 2283638);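 for AC50: active means more embryos with jaw malformation than DMSO controls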
In short: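 Dechorionated Tropical 5D wild-type zebrafish embryos, one per well, exposed statically from 6 hpf to 120 hpf at 28C in 0.64% DMSO. Jaw malformation was scored by brightfield microscopy as present or absent. It was not scored in dead embryos.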

[3] = Tanguay_ZF_120hpf_BRAI_legacy: (Legacy) Oregon State University Tanguay Lab 120 Hour Post-fertilization zebrafish Assay for Brain Malformation (AID 2283641)
In short: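 Tropical 5D wild-type zebrafish embryos exposed statically until 120 hpf at 28C, 0.64% DMSO final, sealed and dark. Brain malformation scored present/absent by brightfield at 120 hpf; dead embryos excluded. Trimethyltin chloride 5uM positive control.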

[4] = Tanguay_ZF_120hpf_SOMI_legacy: (Legacy) Oregon State University Tanguay Lab 120 Hour Post-fertilization zebrafish Assay for Somite Malformation (AID 2283647)
In short: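 Dechorionated Tropical 5D wild-type zebrafish embryos, one per well from 6 hpf, statically exposed at 28C to 120 hpf in 0.64% DMSO; somite malformation scored present/absent by brightfield; trimethyltin 5 uM positive control; dead embryos not scored.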

[5] = Tanguay_ZF_120hpf_PFIN_legacy: (Legacy) Oregon State University Tanguay Lab 120 Hour Post-fertilization zebrafish Assay for Pectoral Fin Malformation (AID 2283648);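 note: each larva judged yes or no for fin defect by brightfield with dead larvae skipped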
In short: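 Scoring of pectoral fin malformation was binary, made at 120 hpf on larvae exposed statically from 6 hpf after enzymatic chorion removal. Activity was fitted upward relative to DMSO controls at 0.64% (vol/vol).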

[6] = Tanguay_ZF_120hpf_CFIN_legacy: (Legacy) Oregon State University Tanguay Lab 120 Hour Post-fertilization zebrafish Assay for Caudal Fin Malformation (AID 2283649)
In short: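 Dechorionated Tropical 5D wild-type embryos, one per well from 6 hpf, static exposure to 120 hpf at 28C in 0.64% DMSO. Caudal fin malformation scored by brightfield as present/absent; not scored in dead embryos.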

[7] = Tanguay_ZF_120hpf_PIG_legacy: (Legacy) Oregon State University Tanguay Lab 120 Hour Post-fertilization zebrafish Assay for Pigmentation Malformation (AID 2283650)
In short: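 Endpoint is incidence of abnormal pigmentation at 120 hpf in dechorionated 5D zebrafish exposed singly from 6 hpf at 28C, DMSO vehicle at 0.64%. Embryos dying by 24 or 120 hpf are excluded from scoring.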

[8] = Tanguay_ZF_120hpf_CIRC_legacy: (Legacy) Oregon State University Tanguay Lab 120 Hour Post-fertilization zebrafish Assay for Circulatory Malformation (AID 2283651)
In short: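 Static exposure, 6–120 hpf, 28C, sealed and dark; one dechorionated 5D embryo/well; DMSO 0.64% v/v final. Binary circulation endpoint by brightfield; dead embryos not scored.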

[9] = Tanguay_ZF_120hpf_PE_legacy: (Legacy) Oregon State University Tanguay Lab 120 Hour Post-fertilization zebrafish Assay for Pericardial Edema (AID 2283640);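 for AC50: potency for increased incidence of pericardial edema versus DMSO baseline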
In short: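 Tropical 5D wild-type zebrafish embryos were statically exposed until 120 hpf at 28C, with 0.64% DMSO final. Pericardial edema was scored by brightfield as present or absent; endpoints were not scored in dead embryos.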

[10] = Tanguay_ZF_120hpf_OTIC_legacy: (Legacy) Oregon State University Tanguay Lab 120 Hour Post-fertilization zebrafish Assay for Otic Vesicle Malformation (AID 2283639)
In short: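 Brightfield scoring at 120 hpf, binary present/absent; DMSO negative control, 5uM trimethyltin chloride positive control. Static exposure at 28C, final DMSO 0.64% (vol/vol). Dead embryos not scored for malformation.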

Measured: AC50

CC(c1ccc(O)cc1)(c1ccc(O)cc1)c1ccc(O)cc1
not listed: [9] | [10]
inactive: all other assays above

Cc1ccccc1CO[C@@H]1C[C@@]2(C(C)C)CC[C@]1(C)O2
not listed: [1] | [10]
inactive: all other assays above

C=CC(=O)NCNC(=O)C=C
not listed: [1]
inactive: all other assays above

ClC(Cl)=C(c1ccc(Cl)cc1)c1ccc(Cl)cc1
not listed: [7] | [10]
inactive: all other assays above

O=S(=O)(O)C(F)(F)C(F)(F)C(F)(F)C(F)(F)F
inactive: [1] | [2] | [7]

Oc1c(Cl)c(Cl)c(Cl)c(Cl)c1Cl
not listed: [1]
inactive: all other assays above

Cc1cc(-c2ccc(N)c(C)c2)ccc1N
inactive: all assays above

CCCCCCCCCc1ccc(O)cc1
not listed: [3] | [5] | [8]
inactive: all other assays above

CCCN(CCC)N=O
not listed: [3] | [10]
inactive: all other assays above

C=CC(N)=O
not listed: [1]
inactive: all other assays above

Cc1cccc([N+](=O)[O-])c1
not listed: [1] | [8]
inactive: all other assays above

CCOC(=O)C(O)(c1ccc(Cl)cc1)c1ccc(Cl)cc1
not listed: [4] | [8]
inactive: all other assays above

COc1ccc(O)c(C(C)(C)C)c1
not listed: [8] | [10]
inactive: all other assays above

CN(C)c1nc(=O)n(C2CCCCC2)c(=O)n1C
inactive: [1] | [9] | [3] | [6] | [8]

CCC(C)(CC)c1cc(NC(=O)c2c(OC)cccc2OC)on1
not listed: [7] | [8] | [10]
inactive: all other assays above

O=C(O)C(F)(F)C(F)(F)C(F)(F)C(F)(F)C(F)(F)C(F)(F)C(F)(F)C(F)(F)F
not listed: [10]
inactive: all other assays above

O=C(N[C@H]1CN2CCC1CC2)c1cc2ccoc2cn1
not listed: [1]
inactive: all other assays above

Cc1cc2c3c(c1)C(c1ccccc1)=N[C@@H](NC(=O)c1ccncc1)C(=O)N3CC2
not listed: [1] | [8] | [10]
inactive: all other assays above

Clc1ccc(C(c2ccccc2Cl)C(Cl)(Cl)Cl)cc1 (stereo not drawn)
not listed: [2] | [4]
inactive: all other assays above

N#Cc1ccc(N(CC(N)=O)CC(F)(F)F)cc1C(F)(F)F
not listed: [4] | [8]
inactive: all other assays above

Cc1ccc(O)c(C)c1
not listed: [1]
inactive: all other assays above

Cc1ccccc1[N+](=O)[O-]
not listed: [10]
inactive: all other assays above

Clc1ccc(Cl)cc1
not listed: [3] | [5] | [10]
inactive: all other assays above

CCOCCOC(C)=O
not listed: [1]
inactive: all other assays above

ClC1=C(Cl)[C@]2(Cl)[C@@H]3[C@@H](Cl)[C@H]4O[C@H]4[C@@H]3C1(Cl)C2(Cl)Cl
not listed: [6] | [7] | [10]
inactive: all other assays above

CCCCCCCCOC(=O)c1ccccc1C(=O)OCCCCCCCC
not listed: [1]
inactive: all other assays above

CN(C)CCO
not listed: [10]
inactive: all other assays above

Cc1cccc(C)c1N
inactive: [1] | [9] | [6] | [7] | [8]

CCC(C)(c1ccc(O)cc1)c1ccc(O)cc1
inactive: [6]
active: [2] 47.3 µM | [9] 43.4 µM | [3] 50.6 µM | [4] 46.4 µM | [5] 44.7 µM | [7] 43.2 µM | [8] 42.7 µM
